The campaign covered roughly 5,500 compounds. About 2,000 (36%) were called active. Roughly 18% stayed inconclusive and do not appear here. The list shows a part of the results. Unmarked numbers belong to inactive results. Cut-off read from the data, not from the text of the source: active = normalized growth mostly below about 0.91 (no sharp cut-off); inconclusive = no clear call, values can overlap the other calls; inactive = mostly above about 0.92.
Test: chemical genetic growth profiling, strain panel (AID 1159580);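 note: tested at 20 µM; growth read once vehicle control cultures reached saturation at 30 °C; 1 = growth at the plate median or of vehicle wells; lower values mean less growth of the strain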
Details: growth OD
[1] = S. cerevisiae deletion strains, locus YDL101C, strain DUN1, stronger effect = lower value
[2] = S. cerevisiae deletion strains, locus YHR030C, strain SLT2, stronger effect = lower value
[3] = S. cerevisiae deletion strains, locus YMR307W, strain GAS1, stronger effect = lower value
[4] = S. cerevisiae deletion strains, locus YNL322C, strain KRE1, stronger effect = lower value
[5] = S. cerevisiae deletion strains, locus YPL055C, strain LGE1, stronger effect = lower value
[6] = S. cerevisiae deletion strains, locus YPL241C, strain CIN2, stronger effect = lower value

Work on `Cc1ccc(C)c(CSc2nc(C3CCCCC3)c(C#N)c(=O)[nH]2)c1` yielded a normalized growth (S. cerevisiae deletion strains, locus YAR019C, strain CDC15, stronger effect = lower value) of 0.979, a normalized growth (S. cerevisiae deletion strains, locus YBL105C, strain PKC1, stronger effect = lower value) of 0.975 and a normalized growth (S. cerevisiae deletion strains, locus YBR135W, strain CKS1, stronger effect = lower value) of 0.964. The normalized growth (S. cerevisiae deletion strains, locus YBR136W, strain MEC1, stronger effect = lower value) was 0.98, the normalized growth (S. cerevisiae deletion strains, locus YBR160W, strain CDC28, stronger effect = lower value) was 0.98 and the normalized growth (S. cerevisiae deletion strains, locus YDL017W, strain CDC7, stronger effect = lower value) was 0.981. The normalized growth (S. cerevisiae deletion strains, locus YDL028C, strain MPS1, stronger effect = lower value) was 0.985, the normalized growth [1] was 0.983 and the normalized growth (S. cerevisiae deletion strains, locus YDL108W, strain KIN28, stronger effect = lower value) was 0.985. The normalized growth (S. cerevisiae deletion strains, locus YDL132W, strain cdc53, stronger effect = lower value) was 0.973, the normalized growth (S. cerevisiae deletion strains, locus YDL214C, strain PRR2, stronger effect = lower value) was 1 and the normalized growth (S. cerevisiae deletion strains, locus YDR052C, strain DBF4, stronger effect = lower value) was 0.968. It also gave a normalized growth (S. cerevisiae deletion strains, locus YDR054C, strain cdc34, stronger effect = lower value) of 0.983, a normalized growth (S. cerevisiae deletion strains, locus YDR226W, strain ADK1, stronger effect = lower value) of 0.984 and a normalized growth (S. cerevisiae deletion strains, locus YDR477W, strain SNF1, stronger effect = lower value) of 1. It also gave a normalized growth (S. cerevisiae deletion strains, locus YER123W, strain YCK3, stronger effect = lower value) of 1.01, a normalized growth (S. cerevisiae deletion strains, locus YER133W, strain GLC7, stronger effect = lower value) of 1.01 and a normalized growth (S. cerevisiae deletion strains, locus YFL009W, strain cdc4, stronger effect = lower value) of 0.981. It also gave a normalized growth (S. cerevisiae deletion strains, locus YFL029C, strain CAK1, stronger effect = lower value) of 0.983, a normalized growth (S. cerevisiae deletion strains, locus YFR003C, strain YPI1, stronger effect = lower value) of 0.98 and a normalized growth (S. cerevisiae deletion strains, locus YFR019W, strain FAB1, stronger effect = lower value) of 0.992. The normalized growth (S. cerevisiae deletion strains, locus YFR028C, strain CDC14, stronger effect = lower value) was 0.975, the normalized growth (S. cerevisiae deletion strains, locus YGR040W, strain KSS1, stronger effect = lower value) was 1.02 and the normalized growth (S. cerevisiae deletion strains, locus YGR052W, strain FMP48, stronger effect = lower value) was 1.11. The normalized growth (S. cerevisiae deletion strains, locus YGR092W, strain DBF2, stronger effect = lower value) was 0.987, the normalized growth [2] was 1.18 [resistant] (active) and the normalized growth (S. cerevisiae deletion strains, locus YHR079C, strain IRE1, stronger effect = lower value) was 1.12. It also gave a normalized growth (S. cerevisiae deletion strains, locus YHR082C, strain KSP1, stronger effect = lower value) of 1.14, a normalized growth (S. cerevisiae deletion strains, locus YHR205W, strain SCH9, stronger effect = lower value) of 0.988 and a normalized growth (S. cerevisiae deletion strains, locus YIL147C, strain SLN1, stronger effect = lower value) of 0.971. For the same compound, the normalized growth (S. cerevisiae deletion strains, locus YJL095W, strain BCK1, stronger effect = lower value) was 1.12, the normalized growth (S. cerevisiae deletion strains, locus YJL128C, strain PBS2, stronger effect = lower value) was 0.981 and the normalized growth (S. cerevisiae deletion strains, locus YJL157C, strain FAR1, stronger effect = lower value) was 1. For the same compound, the normalized growth (S. cerevisiae deletion strains, locus YJR016C, strain ILV3, stronger effect = lower value) was 0.989, the normalized growth (S. cerevisiae deletion strains, locus YJR066W, strain TOR1 (second series), stronger effect = lower value) was 0.99 and the normalized growth (S. cerevisiae deletion strains, locus YJR066W, strain TOR1, stronger effect = lower value) was 1.17. The normalized growth (S. cerevisiae deletion strains, locus YKL048C, strain ELM1, stronger effect = lower value) was 0.98, the normalized growth (S. cerevisiae deletion strains, locus YKL067W, strain YNK1, stronger effect = lower value) was 0.98 and the normalized growth (S. cerevisiae deletion strains, locus YKL101W, strain HSL1, stronger effect = lower value) was 0.992. For the same compound, the normalized growth (S. cerevisiae deletion strains, locus YKL193C, strain SDS22, stronger effect = lower value) was 0.97, the normalized growth (S. cerevisiae deletion strains, locus YKL203C, strain TOR2, stronger effect = lower value) was 1.09 and the normalized growth (S. cerevisiae deletion strains, locus YLR113W, strain HOG1, stronger effect = lower value) was 1.06. The normalized growth (S. cerevisiae deletion strains, locus YLR133W, strain CKI1, stronger effect = lower value) was 0.984, the normalized growth (S. cerevisiae deletion strains, locus YLR403W, strain SFP1, stronger effect = lower value) was 0.999 and the normalized growth (S. cerevisiae deletion strains, locus YML070W, strain DAK1, stronger effect = lower value) was 1. For the same compound, the normalized growth (S. cerevisiae deletion strains, locus YMR001C, strain CDC5, stronger effect = lower value) was 0.971, the normalized growth (S. cerevisiae deletion strains, locus YMR205C, strain PFK2 (second series), stronger effect = lower value) was 0.99 and the normalized growth (S. cerevisiae deletion strains, locus YMR277W, strain FCP1, stronger effect = lower value) was 0.978. The normalized growth (S. cerevisiae deletion strains, locus YNL006W, strain LST8, stronger effect = lower value) was 0.978, the normalized growth (S. cerevisiae deletion strains, locus YNL020C, strain ARK1, stronger effect = lower value) was 0.982 and the normalized growth (S. cerevisiae deletion strains, locus YNL161W, strain CBK1, stronger effect = lower value) was 0.984. For the same compound, the normalized growth (S. cerevisiae deletion strains, locus YNL183C, strain NPR1, stronger effect = lower value) was 1.11, the normalized growth (S. cerevisiae deletion strains, locus YNL207W, strain RIO2, stronger effect = lower value) was 0.995 and the normalized growth (S. cerevisiae deletion strains, locus YNL222W, strain SSU72, stronger effect = lower value) was 0.972. It also gave a normalized growth (S. cerevisiae deletion strains, locus YNL307C, strain MCK1 (second series), stronger effect = lower value) of 0.996, a normalized growth (S. cerevisiae deletion strains, locus YOL078W, strain AVO1, stronger effect = lower value) of 0.982 and a normalized growth (S. cerevisiae deletion strains, locus YOL136C, strain PFK27, stronger effect = lower value) of 1.01. For the same compound, the normalized growth (S. cerevisiae deletion strains, locus YOR061W, strain CKA2, stronger effect = lower value) was 0.996, the normalized growth (S. cerevisiae deletion strains, locus YOR119C, strain RIO1, stronger effect = lower value) was 1.04 and the normalized growth (S. cerevisiae deletion strains, locus YOR231W, strain MKK1, stronger effect = lower value) was 1.1. It also gave a normalized growth (S. cerevisiae deletion strains, locus YOR329C, strain SCD5, stronger effect = lower value) of 0.985, a normalized growth (S. cerevisiae deletion strains, locus YPL031C, strain PHO85, stronger effect = lower value) of 1.01 and a normalized growth (S. cerevisiae deletion strains, locus YPL153C, strain RAD53, stronger effect = lower value) of 1.01. It also gave a normalized growth (S. cerevisiae deletion strains, locus YPL204W, strain HRR25, stronger effect = lower value) of 1, a normalized growth (S. cerevisiae deletion strains, locus YPL209C, strain IPL1, stronger effect = lower value) of 0.988 and a normalized growth (S. cerevisiae deletion strains, locus YPL256C, strain CLN2, stronger effect = lower value) of 1.12. For the same compound, the normalized growth (S. cerevisiae deletion strains, locus YPR025C, strain CCL1, stronger effect = lower value) was 0.973, the normalized growth (S. cerevisiae deletion strains, locus YPR106W, strain ISR1, stronger effect = lower value) was 0.987 and the normalized growth (S. cerevisiae deletion strains, locus YPR111W, strain DBF20, stronger effect = lower value) was 0.977. The normalized growth (S. cerevisiae deletion strains, strain NNK1, stronger effect = lower value) was 0.994 and the normalized growth (S. cerevisiae deletion strains, strain TSCII, stronger effect = lower value) was 0.981.

For `NCc1cc(=O)[nH]o1`, the normalized growth (S. cerevisiae deletion strains, locus YAL040C, strain CLN3, stronger effect = lower value) was 1.05, the normalized growth (S. cerevisiae deletion strains, locus YCL061C, strain MRC1 (second series), stronger effect = lower value) was 1 and the normalized growth (S. cerevisiae deletion strains, locus YDR363W, strain ESC2, stronger effect = lower value) was 1.01. It also gave a normalized growth (S. cerevisiae deletion strains, locus YER002W, strain NOP16, stronger effect = lower value) of 1.02, a normalized growth [3] of 1 and a normalized growth (S. cerevisiae deletion strains, locus YNL175C, strain NOP13, stronger effect = lower value) of 1. The normalized growth (S. cerevisiae deletion strains, locus YNL197C, strain WHI3, stronger effect = lower value) was 1.02, the normalized growth (S. cerevisiae deletion strains, locus YNL224C, strain SQS1, stronger effect = lower value) was 1.01 and the normalized growth [4] was 1.01. It also gave a normalized growth (S. cerevisiae deletion strains, locus YOR083W, strain WHI5 (second series), stronger effect = lower value) of 1, a normalized growth [5] of 1.01 and a normalized growth [6] of 0.989.

With `O=C(COc1ccc2c(c1)OCO2)N1CCN(c2ncc(C(F)(F)F)cc2Cl)CC1` the normalized growth (S. cerevisiae deletion strains, locus YAL013W, strain DEP1, stronger effect = lower value) was 0.993, the normalized growth (S. cerevisiae deletion strains, locus YBR229C, strain ROT2, stronger effect = lower value) was 1 and the normalized growth (S. cerevisiae deletion strains, locus YCL061C, strain MRC1, stronger effect = lower value) was 0.983. For the same compound, the normalized growth [1] was 1.03, the normalized growth (S. cerevisiae deletion strains, locus YDR150W, strain NUM1, stronger effect = lower value) was 0.997 and the normalized growth (S. cerevisiae deletion strains, locus YEL061C, strain CIN8, stronger effect = lower value) was 0.948. The normalized growth (S. cerevisiae deletion strains, locus YGR078C, strain PAC10, stronger effect = lower value) was 0.996, the normalized growth [2] was 0.55 (active) and the normalized growth (S. cerevisiae deletion strains, locus YHR087W, strain rtc3, stronger effect = lower value) was 0.977. For the same compound, the normalized growth (S. cerevisiae deletion strains, locus YJL187C, strain SWE1, stronger effect = lower value) was 1, the normalized growth (S. cerevisiae deletion strains, locus YJR043C, strain POL32, stronger effect = lower value) was 1.03 and the normalized growth (S. cerevisiae deletion strains, locus YJR075W, strain HOC1, stronger effect = lower value) was 0.984. For the same compound, the normalized growth (S. cerevisiae deletion strains, locus YKL190W, strain CNB1, stronger effect = lower value) was 0.963, the normalized growth (S. cerevisiae deletion strains, locus YLR039C, strain RIC1, stronger effect = lower value) was 0.876 and the normalized growth (S. cerevisiae deletion strains, locus YLR058C, strain SHM2 (second series), stronger effect = lower value) was 0.998. For the same compound, the normalized growth (S. cerevisiae deletion strains, locus YLR085C, strain ARP6, stronger effect = lower value) was 0.7 (active), the normalized growth (S. cerevisiae deletion strains, locus YLR262C, strain YPT6, stronger effect = lower value) was 0.885 and the normalized growth (S. cerevisiae deletion strains, locus YML094W, strain GIM5, stronger effect = lower value) was 0.964. It also gave a normalized growth (S. cerevisiae deletion strains, locus YMR219W, strain ESC1, stronger effect = lower value) of 0.994, a normalized growth (S. cerevisiae deletion strains, locus YMR263W, strain SAP30, stronger effect = lower value) of 1.01 and a normalized growth [3] of 0.791. It also gave a normalized growth (S. cerevisiae deletion strains, locus YNL153C, strain GIM3, stronger effect = lower value) of 0.978, a normalized growth (S. cerevisiae deletion strains, locus YNL298W, strain CLA4 (second series), stronger effect = lower value) of 0.944 and a normalized growth [4] of 0.987. The normalized growth (S. cerevisiae deletion strains, locus YNR030W, strain Alg12, stronger effect = lower value) was 0.92, the normalized growth (S. cerevisiae deletion strains, locus YOL006C, strain TOP1, stronger effect = lower value) was 0.999 and the normalized growth [5] was 1.03. It also gave a normalized growth [6] of 1.06, a normalized growth (S. cerevisiae deletion strains, locus YPR135W, strain CTF4, stronger effect = lower value) of 0.802 and a normalized growth (S. cerevisiae strains, strain wild type, stronger effect = lower value) of 0.985.

Reference: PubChem BioAssay AID1159580 (chemical genetic matrix, 2015)
